The campaign covered roughly 220,000 compounds. About 16,000 (7.3%) were called active. Inconclusive results (about 25%) are left out. Calls come from the whole dose curve; as a rule, active = well fitted inhibition curve with a large enough effect (not every such curve was filed as active); inconclusive = small, poorly fitted or top-dose-only effect, or another doubt; inactive = no such curve, though single readings can be large or run the other way. Shown is part of a subset that was picked to be rich in actives. Where a call stands in place of a potency, no number is given.
molecular target: Aldehyde dehydrogenase 1A1 (Homo sapiens) (UniProt P00352); assay: qHTS Assay for Inhibitors of Aldehyde Dehydrogenase 1 (ALDH1A1); details: Purified ALDH1A1, NADH fluorescence, propionaldehyde substrate; series mostly up to 75.3 µM
Potency is the fitted concentration of half-maximal effect.

Chain of Aldehyde dehydrogenase 1A1 (Homo sapiens) (P00352 whole entry, looked up): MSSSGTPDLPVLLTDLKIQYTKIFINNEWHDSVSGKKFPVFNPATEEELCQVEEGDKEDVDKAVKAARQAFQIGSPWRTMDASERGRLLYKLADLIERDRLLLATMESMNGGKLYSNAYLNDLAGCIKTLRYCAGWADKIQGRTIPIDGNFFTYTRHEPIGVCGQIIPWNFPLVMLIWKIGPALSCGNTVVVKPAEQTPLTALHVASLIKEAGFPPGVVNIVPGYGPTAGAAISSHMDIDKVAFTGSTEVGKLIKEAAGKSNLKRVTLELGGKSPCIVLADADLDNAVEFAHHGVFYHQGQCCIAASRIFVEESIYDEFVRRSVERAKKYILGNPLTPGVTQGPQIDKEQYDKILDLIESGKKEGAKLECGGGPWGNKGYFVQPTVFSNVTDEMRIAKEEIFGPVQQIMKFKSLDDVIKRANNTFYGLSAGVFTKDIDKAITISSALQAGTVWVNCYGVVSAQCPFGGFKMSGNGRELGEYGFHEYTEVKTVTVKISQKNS

Question: Which Potency does the source give for `COc1ccccc1N1CCN(Cc2ccc(OC)c3ccccc23)CC1` here?
Answer: inactive

Question: For `S=c1[nH]nc(-c2ccncc2)n1/N=C/c1ccccc1Cl`, which Potency is on record?
Answer: inactive

Question: How did the Potency turn out when `Cc1ccc(S(=O)(=O)Cn2nnnc2CN2CCN(Cc3ccc4c(c3)OCO4)CC2)cc1` was run?
Answer: inactive

Question: How did the Potency turn out when `O=C(Nc1ccccc1)c1nnsc1S(=O)(=O)c1ccc(Cl)cc1` was run?
Answer: 2.24 µM (active)

Question: Which Potency does the source give for `O=C(CCCN1C(=O)CCC1=O)Nc1ccc(Cl)c(C(F)(F)F)c1` here?
Answer: inactive

Question: `OC(COCCC12CC3CC(CC(C3)C1)C2)CN1CCCCC1` (stereo not given) was tested. Which Potency did it give?
Answer: 20 µM (active)

Question: `O=S(=O)(NN=C1CCCCCCC1)c1ccc(Br)cc1` was tested. Which Potency did it give?
Answer: 11.2 µM (active)

Question: With `Cc1ccc(N2C(=O)CC(NCc3ccc4c(c3)OCO4)C2=O)cc1Cl` (stereo not given) as the compound, how does the Potency read?
Answer: 22.4 µM (active)

Question: For `CCC(C)NC(=O)CN(C1CCCCC1)S(C)(=O)=O` (stereo not given), which Potency is on record?
Answer: inactive

Question: `CC(=O)N1CCc2cc(S(=O)(=O)Nc3ccccc3N3CCN(C)CC3)ccc21` was tested. Which Potency did it give?
Answer: inactive

Question: Which Potency does the source give for `COc1ccc(-c2c(C)cc3oc(=O)cc(-c4ccccc4)c3c2C)cc1C=O` here?
Answer: 0.126 µM (active)

Question: How did the Potency turn out when `Cc1nn(-c2ccccc2)c2c1C(c1ccc(F)cc1)C(C#N)=C(N)O2` (stereo not given) was run?
Answer: 3.55 µM (active)

Question: For `CCOC(=O)N/N=C/c1cccnc1`, which Potency is on record?
Answer: inactive

Question: How did the Potency turn out when `CCCn1c(SCC(=O)N2CCc3ccccc32)nnc1-c1ccncc1` was run?
Answer: inactive

Question: Which Potency does the source give for `Cc1ccc(NC(=S)N(Cc2ccco2)C(C)c2cccs2)cc1` (stereo not given) here?
Answer: inactive

Question: `Cc1cccc(NC(=S)NC23CN4CN(CN(C4)C2)C3)c1` was tested. Which Potency did it give?
Answer: inactive

Question: For `CCc1ccc(NC(=O)Nc2ccncc2)cc1`, which Potency is on record?
Answer: inactive

Question: Which Potency does the source give for `Cc1cccc(C(=O)N2CCc3c([nH]c4ccccc34)C2CC(C)C)n1` (stereo not given) here?
Answer: inactive

Question: Which Potency does the source give for `O=C(Oc1ccccc1)Oc1ccc2c(c1)oc(=O)c1ccccc12` here?
Answer: 17.8 µM (active)

Question: With `Cc1ccccc1-c1ccc(C(=O)O)s1` as the compound, how does the Potency read?
Answer: inactive

Question: `COCCNC(=S)N1CCC(NC(=O)C23CC4CC(CC(C4)C2)C3)CC1` was tested. Which Potency did it give?
Answer: inactive

Question: With `CCOc1ccc(/C=N/Nc2nncc(-c3ccccc3)n2)cc1OC` as the compound, how does the Potency read?
Answer: inactive

Question: `O=C(Nc1ccccc1)c1ccc2c(c1)OCO2` was tested. Which Potency did it give?
Answer: inactive

Question: `Cc1cc(C)nc(NC(=O)/C=C/c2ccc(Cl)cc2)n1` was tested. Which Potency did it give?
Answer: inactive

Question: `CCC(CC)NC(=O)CSc1nnc(-c2c[nH]c3ccccc23)o1` was tested. Which Potency did it give?
Answer: inactive

Question: Which Potency does the source give for `COc1cccc2cc(/C(C)=N/NC(=O)c3ccco3)oc12` here?
Answer: inactive

Question: How did the Potency turn out when `O=C(NCc1ccccc1Cl)C1CCN(S(=O)(=O)N2CCOCC2)CC1` was run?
Answer: inactive

Question: Which Potency does the source give for `COC(=O)[C@H](Cc1ccccc1)NC(=O)[C@@H]1C[C@H]1[C@@H](NC(=O)OCc1ccccc1)c1ccccc1` here?
Answer: inactive

Question: With `COc1ccc(S(=O)(=O)N2CCC(C(=O)OCC(=O)c3ccccc3)CC2)cc1[N+](=O)[O-]` as the compound, how does the Potency read?
Answer: inactive

Question: Which Potency does the source give for `Cc1ccc(C2NC(=S)NC3=C2N2CCC3CC2)cc1` (stereo not given) here?
Answer: 8.91 µM (active)

Reference: PubChem BioAssay AID1030 (National Center for Advancing Translational Sciences (NCATS), 2008)
